A selection: hits, their analogues and other compounds. The true share with any hit is near 3.5%.
MBD2 inh: MBD2-methylated oligo binding inhibition; inhibition, % at 4.4 µM; actives 0.31% (n = 370,000); Q9UBB5; AID 686964; TR-FRET, MBD2 binding to methylated oligonucleotide; in the data active means inhibition above about 13%
UHRF1 MBD2 ctr: UHRF1 methyl-DNA binding inhibition; Q96T88; UHRF1 binding to methylated oligo, TR-FRET; inhibition, % at 4.4 µM; actives 0.75% (n = 370,000); AID 687016; in the data active means inhibition above about 21%;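 further: UHRF1 SRA domain binding a hemimethylated CpG hairpin DNA probe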
Target sequence (Q96T88 whole entry, looked up, the tested form may be a part): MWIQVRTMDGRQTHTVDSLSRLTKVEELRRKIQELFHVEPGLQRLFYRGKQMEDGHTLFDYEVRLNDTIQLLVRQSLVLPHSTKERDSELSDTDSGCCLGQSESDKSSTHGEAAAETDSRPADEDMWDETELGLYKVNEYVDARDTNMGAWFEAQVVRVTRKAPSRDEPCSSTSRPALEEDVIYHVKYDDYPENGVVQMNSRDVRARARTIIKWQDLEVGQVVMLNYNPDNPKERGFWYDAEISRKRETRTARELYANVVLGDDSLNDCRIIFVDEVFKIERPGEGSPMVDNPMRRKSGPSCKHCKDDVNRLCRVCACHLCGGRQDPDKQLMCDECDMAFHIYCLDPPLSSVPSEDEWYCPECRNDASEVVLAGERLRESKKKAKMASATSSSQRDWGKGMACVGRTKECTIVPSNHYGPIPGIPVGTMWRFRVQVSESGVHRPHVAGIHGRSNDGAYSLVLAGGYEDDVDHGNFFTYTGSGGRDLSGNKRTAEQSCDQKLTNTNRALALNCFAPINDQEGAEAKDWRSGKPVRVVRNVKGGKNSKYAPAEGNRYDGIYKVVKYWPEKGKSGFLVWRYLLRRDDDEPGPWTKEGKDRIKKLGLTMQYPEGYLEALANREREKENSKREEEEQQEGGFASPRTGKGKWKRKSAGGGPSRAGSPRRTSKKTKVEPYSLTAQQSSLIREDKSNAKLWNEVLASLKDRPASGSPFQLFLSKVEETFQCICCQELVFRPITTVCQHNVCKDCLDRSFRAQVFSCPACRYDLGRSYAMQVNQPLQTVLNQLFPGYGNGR
DNMT1 block: inhibitors of human DNMT1. DNMT1 molecular beacon, Hinp1I cleavage, fluorescence. P26358. inhibition (reported as % activation of signal), % at 10 µM. actives 0.83% (n = 360,000); in the data active means inhibition above about 50%
rCAG RNA binder: binds r(CAG) RNA repeats | inhibition, % at 3 µM | r(CAG) RNA repeat, TO-PRO-1 dye displacement fluorescence | actives 1.3% (n = 370,000);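 active means inhibition above the plate cutoff, the mean of all test compounds on that plate plus 3 SD, cut at about 35% in these data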;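 further: higher means more dye released from RNA so lower well fluorescence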
LEDGF integ inh: blocks HIV-1 LEDGF/p75-dependent DNA integration; actives 0.64% (n = 370,000); TR-FRET IN-LEDGF/p75 DNA integration, Eu/Cy5; AID 743269; inhibition, % at 3.7 µM;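 active means inhibition above the screen-wide mean plus 3 SD, cut at about 13% in these data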;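 further: signal is the Cy5 over europium emission ratio at 671 and 618 nm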
PG9 Ab binder: binds the HIV-1 gp120 antibody PG9. actives 0.43% (n = 360,000). AID 624416. inhibition, % at 6.7 µM. TR-FRET gp120-PG9 antibody binding; in the data active means inhibition above about 8.5%
rCAG bind conf: r(CAG) RNA repeat binding, confirmation; shares compounds with rCAG RNA binder; TO-PRO-1 dye displacement fluorescence; inhibition, % at 3 µM; actives 70% (n = 4,300); AID 652065;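 active means inhibition above a per-plate cutoff, the mean inhibition of sample wells plus 3 SD, cut at about 35% in these data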;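 further: loss of TO-PRO-1 fluorescence as compound displaces dye from 1x1 AA loop RNA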
dCAG dye counter: DNA CAG dye complex inhibition counter-screen. inhibition, % at 3 µM. actives 94% (n = 4,300). d(CAG) DNA oligo TO-PRO-1 dye displacement, fluorescence. shares compounds with rCAG RNA binder;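 active means inhibition above its plate's cutoff, the mean test-well inhibition plus 3 SD, cut at about 4.8% in these data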;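 further: hits displace the dye from DNA and so lower well fluorescence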
DNA CAG DR: disrupts DNA CAG TO-PRO-1 complex in dose response; shares compounds with rCAG RNA binder; DNA CAG/GTC duplex TO-PRO-1 dye displacement fluorescence; IC50, µM; actives 20% (n = 250); AID 686960; in the data active means IC50 below about 10 µM
Hits are given with their value.

Cc1ccc([C@H]2C(C(=O)O)=CC[C@@H](c3ccc(C(C)C)cc3)N2S(=O)(=O)c2ccc(C)cc2)cc1 was read as MBD2 inh inactive, UHRF1 MBD2 ctr inactive, DNMT1 block inactive, rCAG RNA binder 88, LEDGF integ inh inactive, PG9 Ab binder inactive, rCAG bind conf 81 and dCAG dye counter 48.
Screening COc1cc(/C=C2\S/C(=N/S(=O)(=O)c3ccccc3)NC2=O)c([N+](=O)[O-])cc1OC returned MBD2 inh inactive, UHRF1 MBD2 ctr inactive, DNMT1 block inactive, rCAG RNA binder 77, LEDGF integ inh inactive, PG9 Ab binder inactive, rCAG bind conf 73, dCAG dye counter 33 and DNA CAG DR 6.6.
N=c1c(S(=O)(=O)c2ccc(Cl)cc2)cc2c(=O)n3ccccc3nc2n1Cc1ccco1 was read as MBD2 inh inactive, UHRF1 MBD2 ctr inactive, DNMT1 block inactive, rCAG RNA binder 36.2, LEDGF integ inh inactive, PG9 Ab binder inactive, rCAG bind conf 55.6 and dCAG dye counter 25.1.
COc1ccc(CCNC(=O)c2ccccc2NS(=O)(=O)c2cc(C(=O)O)ccc2OC)cc1 was read as MBD2 inh inactive, UHRF1 MBD2 ctr inactive, DNMT1 block inactive, rCAG RNA binder inactive, LEDGF integ inh inactive and PG9 Ab binder inactive.
For Nn1c(SCC(=O)NC2CCCCC2)nnc1-c1ccc(Cl)cc1 the results were MBD2 inh inactive, UHRF1 MBD2 ctr inactive, DNMT1 block inactive, rCAG RNA binder inactive, LEDGF integ inh inactive and PG9 Ab binder inactive.
`CC1CCN(c2ccc(C(=O)O)cc2NS(=O)(=O)c2ccc(C(C)(C)C)cc2)CC1` gave MBD2 inh inactive, UHRF1 MBD2 ctr inactive, rCAG RNA binder 64, LEDGF integ inh inactive, rCAG bind conf 64 and dCAG dye counter 26.
For O=C(CSc1nc2ccccc2nc1N1CCCCC1)N1CCN(S(=O)(=O)c2cc(Cl)ccc2Cl)CC1 the results were MBD2 inh inactive, UHRF1 MBD2 ctr inactive, rCAG RNA binder inactive and LEDGF integ inh inactive.
`Clc1cccc(-c2nc(-c3ccc(-c4nn[nH]n4)cc3)no2)c1` gave MBD2 inh inactive, UHRF1 MBD2 ctr inactive, DNMT1 block inactive, rCAG RNA binder 36, LEDGF integ inh inactive, PG9 Ab binder inactive, rCAG bind conf 62, dCAG dye counter 19 and DNA CAG DR inactive.
`CC(C)(C)NC(=O)[C@]1(C)CCC[C@@]2(C)C3CC[C@@]4(C)C[C@]3(CCC21)CC4=O` (stereo partly specified) gave MBD2 inh inactive, UHRF1 MBD2 ctr inactive, DNMT1 block inactive, rCAG RNA binder inactive, LEDGF integ inh inactive and PG9 Ab binder inactive.
For COc1cc([N+](=O)[O-])cc(/C=N/NC(=O)C(C)Nc2ccccc2C)c1O (stereo unspecified) the results were MBD2 inh inactive, UHRF1 MBD2 ctr inactive, DNMT1 block inactive, rCAG RNA binder 36.0, LEDGF integ inh inactive, PG9 Ab binder inactive, rCAG bind conf inactive and dCAG dye counter 10.5.
For CC1(C(O)(C#CC[N+]2(C)CCCCC2)c2ccccc2)CCCC1 (stereo unspecified) the results were MBD2 inh inactive, UHRF1 MBD2 ctr inactive, DNMT1 block inactive, rCAG RNA binder inactive, LEDGF integ inh inactive and PG9 Ab binder inactive.
`COc1cc([N+](=O)[O-])cc(/C=N/NC(=O)C(C)Nc2cccc(C)c2)c1O` (stereo unspecified) gave MBD2 inh inactive, UHRF1 MBD2 ctr inactive, DNMT1 block inactive, rCAG RNA binder inactive, LEDGF integ inh inactive and PG9 Ab binder inactive.
`Cc1ccc(CN2C(=O)S/C(=C\c3ccccc3OCC(=O)O)C2=O)cc1` gave MBD2 inh inactive, UHRF1 MBD2 ctr inactive, DNMT1 block inactive, rCAG RNA binder 60.5, LEDGF integ inh inactive, PG9 Ab binder inactive, rCAG bind conf 63.5 and dCAG dye counter 17.7.
`O=C1[C@@H](CCc2ccccc2)[C@@H]2c3ccccc3C=NN2[C@@H]2c3ccccc3C=NN12` gave MBD2 inh inactive, UHRF1 MBD2 ctr inactive, rCAG RNA binder inactive and LEDGF integ inh inactive.
Screening O=C(CSc1nnc(SCc2cccc3ccccc23)s1)Nc1ccc(Oc2ccccc2)cc1 returned MBD2 inh inactive, UHRF1 MBD2 ctr inactive, rCAG RNA binder inactive and LEDGF integ inh inactive.
`Cc1cc(C(=O)NNC(=S)NC2CCCCC2)cs1` gave MBD2 inh inactive, UHRF1 MBD2 ctr inactive, DNMT1 block inactive, rCAG RNA binder inactive, LEDGF integ inh inactive and PG9 Ab binder inactive.
`CCSc1nsc(NC(=O)Nc2cccc(F)c2)n1` gave MBD2 inh inactive, UHRF1 MBD2 ctr inactive, DNMT1 block inactive, rCAG RNA binder 63, LEDGF integ inh inactive, PG9 Ab binder inactive, rCAG bind conf inactive and dCAG dye counter 17.
Screening Cc1ccc(NC(=O)CN2C(=O)S/C(=C\c3cc(C)n(-c4cccc(C(=O)O)c4)c3C)C2=O)cc1 returned MBD2 inh inactive, UHRF1 MBD2 ctr inactive, DNMT1 block inactive, rCAG RNA binder 72, LEDGF integ inh inactive, PG9 Ab binder inactive, rCAG bind conf 71, dCAG dye counter 32 and DNA CAG DR inactive.
For CC1CCc2nc3ccc(S(=O)(=O)N4CCC(C(=O)NC(C)c5ccccc5)CC4)cc3c(C(=O)O)c2C1 (stereo unspecified) the results were MBD2 inh inactive, UHRF1 MBD2 ctr inactive, DNMT1 block inactive, rCAG RNA binder 37.9, LEDGF integ inh inactive, PG9 Ab binder inactive, rCAG bind conf 45.0 and dCAG dye counter 13.7.
Cc1onc(-c2ccccc2)c1-c1nnc(COC(=O)c2ccc(O)cc2)o1 was read as MBD2 inh inactive, UHRF1 MBD2 ctr inactive, DNMT1 block inactive, rCAG RNA binder inactive, LEDGF integ inh inactive and PG9 Ab binder inactive.
Screening COc1cc(COc2ccc(S(=O)(=O)N3CCOCC3)cc2[N+](=O)[O-])ccc1OC(F)F returned MBD2 inh inactive, UHRF1 MBD2 ctr inactive, DNMT1 block inactive, rCAG RNA binder inactive, LEDGF integ inh inactive and PG9 Ab binder inactive.
COc1cc(OC)cc(-c2oc(=O)c3cc(OC)c(OC)cc3c2/C=C/c2ccc(F)cc2)c1 was read as MBD2 inh inactive, UHRF1 MBD2 ctr inactive, DNMT1 block inactive, rCAG RNA binder inactive, LEDGF integ inh inactive and PG9 Ab binder inactive.
For Cc1nc2ccc(NC(=O)c3ccc(F)cc3F)cc2c(=O)[nH]1 the results were MBD2 inh inactive, UHRF1 MBD2 ctr inactive, rCAG RNA binder inactive and LEDGF integ inh inactive.
CCCCCCCCCCS(=O)(=O)N/N=C/c1ccc([N+](=O)[O-])cc1 was read as MBD2 inh inactive, UHRF1 MBD2 ctr inactive, DNMT1 block inactive, rCAG RNA binder 42.2, LEDGF integ inh inactive, PG9 Ab binder inactive, rCAG bind conf 52.2 and dCAG dye counter 15.9.

Screening results: PubChem BioAssay, several laboratories
